GLA inh pH 4.5: alpha-galactosidase A (human) inhibition, pH 4.5. P06280. purified enzyme, 4-MU-alpha-Gal fluorescence, pH 4.5. activity change, negative = inhibition, % at 105 µM. 230,000 tested, under 10 active
GLA spleen mod: inhibits or activates alpha-galactosidase in human spleen homogenate | P06280 | AID 2107 | Potency, µM (titrated, usually from 80 µM), hits mostly inhibitors | hit rate 0.008% among 240,000 | human spleen homogenate, 4MU-alpha-Gal fluorescence, 40 min
Target sequence (P06280 32-429 limits assumed): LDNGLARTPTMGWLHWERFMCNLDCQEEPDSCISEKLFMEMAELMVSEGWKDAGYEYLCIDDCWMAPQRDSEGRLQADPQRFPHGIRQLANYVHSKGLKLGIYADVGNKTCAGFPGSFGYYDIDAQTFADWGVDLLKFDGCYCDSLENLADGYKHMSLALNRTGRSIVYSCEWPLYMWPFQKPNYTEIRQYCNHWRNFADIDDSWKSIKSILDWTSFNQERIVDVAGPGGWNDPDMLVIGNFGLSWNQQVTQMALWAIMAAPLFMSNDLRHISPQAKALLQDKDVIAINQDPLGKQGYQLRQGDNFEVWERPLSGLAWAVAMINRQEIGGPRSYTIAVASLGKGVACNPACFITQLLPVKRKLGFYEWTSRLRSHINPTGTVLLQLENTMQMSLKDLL
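Inhibition or activation of alpha-galactosidase in human spleen homogenate is scored by 4-MU fluorescence after 40 min at 37C, pH 5.0, with 1 mM substrate. AC50s come from concentration-response fitted to the Hill equation.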
12-hLO inh: blocks human 12-lipoxygenase activity | P18054 | purified 12-hLO, xylenol orange hydroperoxide absorbance | Potency, µM (top dose mostly 57.1 µM), hits mostly inhibitors | hit rate 0.12% among 150,000 | AID 1452; also: nearly all actives have a fitted effect of over 55% in size
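Purified human 12hLO (150 nM final) was preincubated with compounds for 15 min at room temperature in 25 mM Hepes pH 7.0, 0.01% Triton X-100, then reacted with 40 uM arachidonic acid for 30 min. Hydroperoxide was detected with ferrous iron/xylenol orange.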
HPGD inh: inhibitors of human 15-hydroxyprostaglandin dehydrogenase (HPGD); hit rate 4.3% among 150,000; Potency, µM, hits mostly inhibitors; purified HPGD, NADH fluorescence kinetic, PGE2 substrate; AID 894; active = well fitted inhibition curve with a large enough effect, not every such curve was filed as active; inconclusive = small, poorly fitted or top-dose-only effect, or another doubt; inactive = no such curve, though single readings can be large or run the other way
Target sequence (P15428 whole entry, looked up): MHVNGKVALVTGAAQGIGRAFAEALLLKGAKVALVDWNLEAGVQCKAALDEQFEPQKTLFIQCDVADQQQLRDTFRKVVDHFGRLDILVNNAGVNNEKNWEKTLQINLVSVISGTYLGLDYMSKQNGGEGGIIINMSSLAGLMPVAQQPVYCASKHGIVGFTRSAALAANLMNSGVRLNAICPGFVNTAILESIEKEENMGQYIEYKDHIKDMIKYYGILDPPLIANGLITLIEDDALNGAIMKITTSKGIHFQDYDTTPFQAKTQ
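NADH formation kinetics: reaction with 30 uM PGE2 and 1 mM NAD+ (final), 20 nM enzyme, Tris-HCl pH 8 with Tween 20, after 15 min compound preincubation at room temperature. Fluorescence change, last versus first of five reads.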
ALDH1A1 block: blocks purified human ALDH1A1 activity. hit rate 7.3% among 220,000. Potency, µM (highest dose often 75.3 µM), usual class: inhibitors. Purified ALDH1A1, NADH fluorescence, propionaldehyde substrate; active = well fitted inhibition curve with a large enough effect, not every such curve was filed as active; inconclusive = small, poorly fitted or top-dose-only effect, or another doubt; inactive = no such curve, though single readings can be large or run the other way
PNC assembly inh: perinucleolar compartment assembly inhibition | hit rate 3.1% among 140,000 | activity change (PNC), negative = inhibition, % at 10 µM | PC3M PTB-GFP, PNC prevalence imaging, 16 h; active compounds read low;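 active = readout at or below -70, meaning at least 70% loss of cells showing the perinucleolar compartment, a nuclear body marking cancer cells; inconclusive = readout between -30 and a set limit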
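Compounds are pinned in duplicate onto adhered PC3M cells stably expressing GFP-tagged PTB and incubated 16 h at 37 C. Cells are then fixed, nuclei stained with Hoechst, and PNC-positive cells counted.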
Of the large screens only hits and unclear results are named; the others gave an inactive call; ! = not confirmed by another sample. Shown are actives, neighbours in structure and some others; about 10% of the full set was active somewhere. Unless noted, calls follow the shape of the dose curve; as a rule, active = well fitted curve in the direction sought with a large enough effect; inconclusive = small, poorly fitted or top-dose-only effect, or another doubt; inactive = no such curve, though single readings can be large; an effect the other way counts as inactive or inconclusive.

CCOC(=O)c1cc(-c2ccccc2)n(CC(=O)O)c1C	HPGD inh 25.1µM, ALDH1A1 block inconclusive
O=S1(=O)CC(NCc2ccccc2)C(Nc2ccccc2)C1 (configuration not stated)	none
COc1cc(-c2c(C#N)c(N)nc(SCc3ccncc3)c2C#N)cc(OC)c1OC	HPGD inh 12.6µM, PNC assembly inh inconclusive
O=S1(=O)C[C@@H](O)[C@@H](Nc2ccc(Cl)cc2)C1	ALDH1A1 block 11.2µM, PNC assembly inh inconclusive
O=C(O)c1ccc(-c2ccccc2C(F)(F)F)s1	HPGD inh inconclusive, ALDH1A1 block inconclusive (no result: PNC assembly inh)
COC(=O)N/N=C/c1ccc(-c2ccc(C)c(Cl)c2)o1	HPGD inh 14µM
O=c1[nH]c(=O)n([C@H]2C[C@H](O)[C@H](CO)O2)cc1/C=C\Br	none (no result: GLA inh pH 4.5, GLA spleen mod, HPGD inh, ALDH1A1 block, PNC assembly inh)
O=C(Nc1ccc(C(=O)N2CCCC2)cc1)c1ccccc1[N+](=O)[O-]	none (no result: 12-hLO inh, HPGD inh, PNC assembly inh)
COc1ccc(C(c2nnnn2Cc2ccccc2)N2CCN(c3nc4ccccc4s3)CC2)cc1OC (configuration not stated)	none
Cc1ccc(C2C3=C(CCCC3=O)Nc3[nH]c(=S)[nH]c(=O)c32)cc1 (configuration not stated)	12-hLO inh inconclusive, HPGD inh 10µM, ALDH1A1 block inconclusive
NC(=O)CN1CCN(S(=O)(=O)c2ccc(Br)cc2)CC1	none (no result: 12-hLO inh, HPGD inh, PNC assembly inh)
CSCSC1=C(C#N)C(c2ccc(Cl)cc2)C(C(C)=O)=C(C)N1 (configuration not stated)	HPGD inh 32µM, ALDH1A1 block 8.9µM
CC1(C)C(=O)C=C[C@@]2(C)C1C=C[C@@]1(C)C2CC[C@@]2(C)C(c3ccoc3)OC(=O)C3OC312 (some centres not stated)	none (no result: PNC assembly inh)
CCOC(=O)C1=C(CSc2nc(CC)c(C)cc2C#N)OC(N)=C(C#N)C1c1ccccc1 (configuration not stated)	ALDH1A1 block inconclusive
CCC(=O)N(CCC(Cc1ccccc1)c1ccco1)Cc1ccco1 (configuration not stated)	ALDH1A1 block 14µM (no result: 12-hLO inh, HPGD inh, PNC assembly inh)
Cc1ccc(-n2c(N)c(C(=O)N3CCCCC3)sc2=S)cc1	HPGD inh 10µM, ALDH1A1 block 10µM, PNC assembly inh inconclusive
Cc1c(C)[n+](=O)c(-c2ccco2)c(C)n1[O-]	ALDH1A1 block 25µM
Cc1cc(C)c2c(-n3cccc3)nn(CC#N)c2n1	none
CC(=O)O[C@@H](C)C[N+](C)(C)C	none (no result: PNC assembly inh)
CC[C@H](C)[C@@H]1O[C@]2(CC[C@@H]1C)C[C@H]1C[C@H](CC=C(C)[C@@H](O[C@H]3C[C@H](OC)[C@H](O[C@H]4C[C@H](OC)[C@H](O)[C@H](C)O4)[C@H](C)O3)[C@@H](C)C=CC=C3CO[C@@H]4[C@@H](O)C(C)=C[C@H](C(=O)O1)[C@@]34O)O2	none (no result: GLA inh pH 4.5, GLA spleen mod, HPGD inh, ALDH1A1 block, PNC assembly inh)
Cc1ccc(SCC(c2ccccc2)N2CCN(CCc3ccccc3)CCC2=O)cc1 (configuration not stated)	none (no result: GLA inh pH 4.5, 12-hLO inh, HPGD inh, ALDH1A1 block, PNC assembly inh)
NNC(=O)c1cc2sccc2s1	ALDH1A1 block 2.5µM (no result: 12-hLO inh, HPGD inh, PNC assembly inh)
CCCCN=c1scc(-c2ccc3c(c2)NC(=O)CO3)n1N=C1CCCC1	HPGD inh inconclusive, ALDH1A1 block 3.2µM
CN(C)c1ccc(/C=[N+](\[O-])C2SC(=S)N(C)C2(C)C)cc1 (configuration not stated)	ALDH1A1 block 0.45µM
Cc1nonc1CC(=O)N1CCc2c([nH]c3ccccc23)C1c1ccccc1F (configuration not stated)	ALDH1A1 block inconclusive (no result: 12-hLO inh, HPGD inh, PNC assembly inh)
Cc1cccc(Oc2ncnc3oc(-c4ccccc4)cc23)c1C	HPGD inh inconclusive, ALDH1A1 block inconclusive
O=C(NCc1ccco1)c1sc2cc(F)ccc2c1Cl	HPGD inh 25µM
COCCNC(=O)CSc1nc2cc3c(cc2c(=O)n1Cc1ccco1)OCO3	ALDH1A1 block 13µM
O=C(CCNS(=O)(=O)c1cccc2nsnc12)NC1CCN(Cc2ccccc2)CC1	PNC assembly inh -112.1
Cc1cccc2cc3c(nc12)SC(=NCC1CCCO1)N(Cc1ccco1)C3 (configuration not stated)	ALDH1A1 block 4.47µM (no result: HPGD inh)
COCCNc1nc2sc3c(c2c(=O)n1Cc1ccco1)CCCCC3	none
NS(=O)(=O)c1ccc(CNC(=S)NC2CC2)cc1	ALDH1A1 block 3.2µM (no result: 12-hLO inh, HPGD inh, PNC assembly inh)
COc1ccccc1-c1cncnc1NCc1ccccc1	none (no result: GLA inh pH 4.5, 12-hLO inh, HPGD inh, PNC assembly inh)
Cc1ccc(S(=O)(=O)Oc2cccc(/C=N/n3cnnc3)c2)cc1	HPGD inh inconclusive, ALDH1A1 block 0.891µM
O=C(Nc1nc(-c2cccc3ccccc23)cs1)c1cnccn1	none
COCCn1c(SCC(=O)N2CCCCC2)nc2ccccc2c1=O	ALDH1A1 block 10µM
CC(Sc1ccc2c(c1)OCCO2)C(=O)Nc1ccc2c(c1)OCO2 (configuration not stated)	ALDH1A1 block 10µM
O=C1Nc2ccccc2SC(c2ccccc2)C1O (configuration not stated)	HPGD inh 28.2µM, PNC assembly inh inconclusive
Cc1nnc(SCC(=O)N2c3ccccc3CC2C)[nH]c1=O (configuration not stated)	ALDH1A1 block 11µM
O=C(CSc1n[nH]c(-c2cccs2)n1)N1CCCc2ccccc21	HPGD inh 6.31µM
Cc1ccc(SCCNC(=S)Nc2ccc(C)c(C)c2)cc1	12-hLO inh 25µM, ALDH1A1 block inconclusive
CC(=O)Nc1cccc(-c2nc3ccc(NC(C)=O)cc3[nH]2)c1	HPGD inh inconclusive, ALDH1A1 block inconclusive
CN1CCc2c(sc3c2C(=O)NC(c2cn(Cc4ccccc4)c4ccccc24)N3)C1 (configuration not stated)	HPGD inh inconclusive, ALDH1A1 block inconclusive, PNC assembly inh -103.5
O=C(NC(=S)Nc1nc(-c2cccc([N+](=O)[O-])c2)cs1)c1cc(Cl)ccc1Cl	ALDH1A1 block 28µM (no result: 12-hLO inh, HPGD inh, PNC assembly inh)
CCOC(=O)c1ccc(NC(=O)N(CC)CC)cc1	PNC assembly inh -92.1
O=S(=O)(CCc1ccncc1)C1Cc2cccc3cccc1c23 (configuration not stated)	none (no result: 12-hLO inh, HPGD inh, ALDH1A1 block, PNC assembly inh)
COc1ccc(C2C=C(C34CC5CC(CC(C5)C3)C4)NC(=S)N2)cc1OC (configuration not stated)	ALDH1A1 block 7.94µM
Cc1ccc(S(=O)(=O)N/N=C\c2ccc(C)o2)cc1	none
CCOCCCNS(=O)(=O)c1cc(Br)cc2c1N(C(=O)C1CC1)CC2	ALDH1A1 block 10µM
O=C(O)c1cccc([N+](=O)[O-])c1	none (no result: GLA inh pH 4.5, PNC assembly inh)
Clc1ccc(Nc2ccc(NCc3ccccc3)nn2)cc1	HPGD inh 5.62µM
Nc1ccccc1SC1CC(=O)N(c2ccccc2Cl)C1=O (configuration not stated)	none (no result: 12-hLO inh, HPGD inh, PNC assembly inh)
